Active and inactive are the calls of the source.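 The calls were made as follows, unless noted: active = primary screen active and over 50% activation in each of two duplicate runs; inactive = the rest.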
system: TRPC4 beta (transient receptor potential cation channel C4), mouse; test: activators of mouse TRPC4 channel, confirmation, cell-based, Fluo4 calcium, HEK293 TRPC4beta/mu-opioid, duplicates, 10 µM (AID 2426;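 active = fluorescence ratio normalized to control raised more than 50% in primary screen plus both repeat runs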); conditions: Fluo4 calcium fluorescence, at 10 µM

Compound | outcome
CN(C)C(CNC(=O)c1oc2ccccc2c1CSc1ncn[nH]1)c1ccco1 (stereo not drawn) | inactive
Cc1nn(-c2ccccc2)c(Cl)c1CN(C(=O)CCl)c1ccc(Cl)cc1 | inactive
COc1ccccc1N1CCc2c(C)nc3c(OC)cccc3c21 | inactive
Cc1cc(CN2CCCC(C(=O)Nc3ccc(-c4nc5ccccc5[nH]4)cc3)C2)n[nH]1 (stereo not drawn) | inactive
CCCCNCC1C(Oc2ccc(Cl)cc2)C(=O)N1c1ccccc1C (stereo not drawn) | inactive
O=C1COc2ccc(N3C(=O)C=CC3=O)cc2N1 | inactive
Cc1nc2scc(-c3ccccc3)c2c(=O)n1N=C1C=CC(=O)C=C1 | inactive
CCOC(=O)C1=NN(c2ccccc2C)C2=NC(C)=C(C(=O)OC)C(c3cccc(OC)c3)N12 (stereo not drawn) | inactive
N/C(Cc1cccc2ccccc12)=N\OC(=O)c1cccs1 | inactive
CCCSc1nc(N)nc(-c2cccs2)c1C#N | inactive
Cc1ccc(NC(=O)c2cc(N3C(=O)C=CC3=O)ccc2N2CCOCC2)cc1 | inactive
Cc1ccc(NC(=O)CNc2ccccc2CN(C)C2CCCCC2)cc1 | inactive
CC1(C)CC(NC(=O)c2cc(COc3cccc(C(F)(F)F)c3)on2)CCO1 (stereo not drawn) | inactive
COc1ccc(C2=NN(C(=O)c3ccccc3)C(c3ccc(OC)c(OC)c3)C2)c(O)c1 (stereo not drawn) | inactive
CCCn1nc([N+](=O)[O-])c(C(C#N)c2nc3ccccc3o2)c(Cl)c1=O (stereo not drawn) | inactive
COc1ccc(C(CNc2ccc(C(F)(F)F)cn2)N(C)C)cc1OC (stereo not drawn) | inactive
COc1cccc(C2=NN(C(=O)c3ccco3)C(c3ccco3)C2)c1 (stereo not drawn) | inactive
c1ccc(Cn2c(NCc3ccco3)nc3ccccc32)cc1 | inactive
CC(=O)c1ccc2c(c1)N(C)c1ccccc1S2 | inactive
CCOC(=O)C1CCN(CC(O)COc2ccc(C(C)(C)C)cc2)CC1 (stereo not drawn) | inactive

Compound | outcome
CC(C)C1=Nc2cccc3cccc(c23)N1 | inactive
Cc1cccc2nc(CSc3ccc(Cl)cc3)cn12 | inactive
O=C(NC1CCCCC1)N1CCN(C(c2ccccc2)c2ccccc2)CC1 | inactive
COc1cc(CNC2CCCC2)c(Br)cc1OCc1ccccc1 | inactive
COc1ccc(Nc2cc(C)nc3ccc(OC)cc23)cc1 | inactive
Cc1ccc(NC(=S)N(CCCN(C)C)Cc2cc3cc4c(cc3[nH]c2=O)OCO4)c(C)c1 | inactive
COc1ccc(CN2CCN(Cc3ccc(C(F)(F)F)cc3)CC2)c(OC)c1 | inactive
Cn1cc(CNCC2CCCO2)c(-c2ccc(Oc3ccccc3)cc2)n1 (stereo not drawn) | inactive
CCCCCCCCCCCCOC(=O)C[N+](C)(C)C | inactive
CN(C)CCCN(C(=O)c1ccc(S(=O)(=O)N2CCCC2)cc1)c1nc2c(F)cc(F)cc2s1 | inactive
C=C(c1ccc(O)cc1)c1ccc(O)cc1 | inactive
C/C(N)=C(/C#N)C(=O)COC(=O)CC12CC3CC(CC(C3)C1)C2 | inactive
Cc1cccc2cc(CN(CCCN(C)C)C(=S)NCCc3ccccc3)c(=O)[nH]c12 | inactive
Nc1cc(C(F)(F)F)ccc1Nc1ccccc1 | inactive
CCC(C)NC(C(=O)Nc1ccc(Cl)c([N+](=O)[O-])c1)c1ccccc1 (stereo not drawn) | inactive
COCCn1c(SCc2cccc([N+](=O)[O-])c2)nc2ccccc2c1=O | inactive
O=C(Nc1cccc(Cl)c1)N1CCN2C(=O)c3ccccc3C12c1ccccc1 (stereo not drawn) | inactive
CC(C)n1c(NCc2c[nH]c3ccccc23)nc2ccccc21 | inactive
Cc1nn(-c2ccccc2)c2[nH]c(C(F)(F)F)cc(=O)c12 | inactive

system: transient receptor potential cation channel C4 beta (TRPC4), mouse; test: activators of mouse TRPC4 channel, confirmation, cell-based, second round, Fluo4, HEK293 TRPC4beta/mu-opioid, 1 µM (AID 2461); conditions: Fluo4 calcium fluorescence, at 1 µM

Compound | outcome
CN(C)C(CNC(=O)c1oc2ccccc2c1CSc1ncn[nH]1)c1ccco1 (stereo not drawn) | inactive
Cc1nn(-c2ccccc2)c(Cl)c1CN(C(=O)CCl)c1ccc(Cl)cc1 | inactive
COc1ccccc1N1CCc2c(C)nc3c(OC)cccc3c21 | inactive
Cc1cc(CN2CCCC(C(=O)Nc3ccc(-c4nc5ccccc5[nH]4)cc3)C2)n[nH]1 (stereo not drawn) | inactive
CCCCNCC1C(Oc2ccc(Cl)cc2)C(=O)N1c1ccccc1C (stereo not drawn) | inactive
O=C1COc2ccc(N3C(=O)C=CC3=O)cc2N1 | inactive
Cc1nc2scc(-c3ccccc3)c2c(=O)n1N=C1C=CC(=O)C=C1 | inactive
CCOC(=O)C1=NN(c2ccccc2C)C2=NC(C)=C(C(=O)OC)C(c3cccc(OC)c3)N12 (stereo not drawn) | inactive
N/C(Cc1cccc2ccccc12)=N\OC(=O)c1cccs1 | inactive
CCCSc1nc(N)nc(-c2cccs2)c1C#N | inactive
Cc1ccc(NC(=O)c2cc(N3C(=O)C=CC3=O)ccc2N2CCOCC2)cc1 | inactive
Cc1ccc(NC(=O)CNc2ccccc2CN(C)C2CCCCC2)cc1 | inactive
CC1(C)CC(NC(=O)c2cc(COc3cccc(C(F)(F)F)c3)on2)CCO1 (stereo not drawn) | inactive
COc1ccc(C2=NN(C(=O)c3ccccc3)C(c3ccc(OC)c(OC)c3)C2)c(O)c1 (stereo not drawn) | inactive
CCCn1nc([N+](=O)[O-])c(C(C#N)c2nc3ccccc3o2)c(Cl)c1=O (stereo not drawn) | inactive
COc1ccc(C(CNc2ccc(C(F)(F)F)cn2)N(C)C)cc1OC (stereo not drawn) | inactive
COc1cccc(C2=NN(C(=O)c3ccco3)C(c3ccco3)C2)c1 (stereo not drawn) | inactive
c1ccc(Cn2c(NCc3ccco3)nc3ccccc32)cc1 | inactive
CC(=O)c1ccc2c(c1)N(C)c1ccccc1S2 | inactive
CCOC(=O)C1CCN(CC(O)COc2ccc(C(C)(C)C)cc2)CC1 (stereo not drawn) | inactive

Compound | outcome
CC(C)C1=Nc2cccc3cccc(c23)N1 | inactive
Cc1cccc2nc(CSc3ccc(Cl)cc3)cn12 | inactive
O=C(NC1CCCCC1)N1CCN(C(c2ccccc2)c2ccccc2)CC1 | inactive
COc1cc(CNC2CCCC2)c(Br)cc1OCc1ccccc1 | inactive
COc1ccc(Nc2cc(C)nc3ccc(OC)cc23)cc1 | inactive
Cc1ccc(NC(=S)N(CCCN(C)C)Cc2cc3cc4c(cc3[nH]c2=O)OCO4)c(C)c1 | inactive
COc1ccc(CN2CCN(Cc3ccc(C(F)(F)F)cc3)CC2)c(OC)c1 | inactive
Cn1cc(CNCC2CCCO2)c(-c2ccc(Oc3ccccc3)cc2)n1 (stereo not drawn) | inactive
CCCCCCCCCCCCOC(=O)C[N+](C)(C)C | inactive
CN(C)CCCN(C(=O)c1ccc(S(=O)(=O)N2CCCC2)cc1)c1nc2c(F)cc(F)cc2s1 | inactive
C=C(c1ccc(O)cc1)c1ccc(O)cc1 | inactive
C/C(N)=C(/C#N)C(=O)COC(=O)CC12CC3CC(CC(C3)C1)C2 | inactive
Cc1cccc2cc(CN(CCCN(C)C)C(=S)NCCc3ccccc3)c(=O)[nH]c12 | inactive
Nc1cc(C(F)(F)F)ccc1Nc1ccccc1 | inactive
CCC(C)NC(C(=O)Nc1ccc(Cl)c([N+](=O)[O-])c1)c1ccccc1 (stereo not drawn) | inactive
COCCn1c(SCc2cccc([N+](=O)[O-])c2)nc2ccccc2c1=O | inactive
O=C(Nc1cccc(Cl)c1)N1CCN2C(=O)c3ccccc3C12c1ccccc1 (stereo not drawn) | inactive
CC(C)n1c(NCc2c[nH]c3ccccc23)nc2ccccc21 | inactive
Cc1nn(-c2ccccc2)c2[nH]c(C(F)(F)F)cc(=O)c12 | inactive

— PubChem BioAssay
